Results as given in the supplement of paper PMC6555819.

Columns and labels:
Assay in all cases: PBM binding z-score (relative to random genomic background probes); higher = stronger binding; sequences stand for … in GC…GCGATTGACAGCGTAGAATGAAGG
[1] = test system: FXR:RXRa (NR concentration 270 nM, RXRa partner concentration 90 nM)
Method in brief: (§1)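 Ligand-free nuclear receptor dimers were applied to custom Agilent 4×180K protein-binding microarrays whose double-stranded probes carried direct-repeat seeds, single-nucleotide variants, half-site ablations and random human genomic background sequences in 34-nt variable regions. Incubation lasted 1 h. Binding z-scores were computed against the random background probes from regression-normalized fluorescence.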

[2] = test system: LXRa:RXRa (NR concentration 270 nM, RXRa partner concentration 90 nM)
Method in brief: as §1

[3] = test system: LXRa homodimer (NR concentration 270 nM)
Method in brief: as §1

[4] = test system: LXRb:RXRa (NR concentration 270 nM, RXRa partner concentration 90 nM)
Method in brief: as §1

[5] = test system: LXRb homodimer (NR concentration 270 nM)
Method in brief: as §1

[6] = test system: PPARa:RXRa (NR concentration 270 nM, RXRa partner concentration 90 nM)
Method in brief: as §1

[7] = test system: PPARg:RXRa (NR concentration 180 nM, RXRa partner concentration 90 nM)
Method in brief: as §1

[8] = test system: PPARg:RXRa 270nM:90nM, anti-RXR (NR concentration 270 nM, RXRa partner concentration 90 nM)
Method in brief: as §1

[9] = test system: PPARg:RXRa 30nM:10nM, anti-RXR (NR concentration 30 nM, RXRa partner concentration 10 nM)
Method in brief: as §1

[10] = test system: PPARg:RXRa 90nM:30nM, anti-RXR (NR concentration 90 nM, RXRa partner concentration 30 nM)
Method in brief: as §1

[11] = test system: PPARg:RXRa DBDmut IVT, anti-RXR (DBD mutation: RXRa K156A/R161A, NR concentration 270 nM, RXRa partner concentration 90 nM)
Method in brief: as §1

[12] = test system: PPARg:RXRa IVT, anti-PPARg (NR concentration 270 nM, RXRa partner concentration 90 nM)
Method in brief: as §1

[13] = test system: PPARg DBDmut:RXRa IVT, anti-PPARg (DBD mutation: PPARg1 K132A/R137A, NR concentration 270 nM, RXRa partner concentration 90 nM)
Method in brief: as §1

[14] = test system: PPARg DBDmut IVT, anti-PPARg (DBD mutation: PPARg1 K132A/R137A, NR concentration 270 nM)
Method in brief: as §1

[15] = test system: PPARg homodimer (NR concentration 180 nM)
Method in brief: as §1

[16] = test system: PXR:RXRa (NR concentration 270 nM, RXRa partner concentration 90 nM)
Method in brief: as §1

[17] = test system: PXR homodimer (NR concentration 270 nM)
Method in brief: as §1

[18] = test system: RARa:RXR (NR concentration 270 nM, RXRa partner concentration 90 nM)
Method in brief: as §1

[19] = test system: RARa homodimer (NR concentration 270 nM)
Method in brief: as §1

[20] = test system: RARb:RXRa (NR concentration 270 nM, RXRa partner concentration 90 nM)
Method in brief: as §1

Sequence | PBM binding z-score [1] | PBM binding z-score [2] | PBM binding z-score [3] | PBM binding z-score [4] | PBM binding z-score [5] | PBM binding z-score [6] | PBM binding z-score [7] | PBM binding z-score [8] | PBM binding z-score [9] | PBM binding z-score [10] | PBM binding z-score [11] | PBM binding z-score [12] | PBM binding z-score [13] | PBM binding z-score [14] | PBM binding z-score [15] | PBM binding z-score [16] | PBM binding z-score [17] | PBM binding z-score [18] | PBM binding z-score [19] | PBM binding z-score [20]
TTACCAAGTTGAAGGTCGTTGATCCCTCTGTAGA | 2.26 | 2.28 | 0.241 | 1.56 | -0.05 | 1.59 | 0.598 | 2.48 | 1.36 | 2.27 | 0.297 | 0.442 | 0.321 | -0.391 | 0.828 | 1.59 | 0.298 | 1.21 | 0.00913 | 1.15
TCGCGTAGGTTAGGGGCATTCAGAATGGCGTCGA | 0.432 | 0.41 | -0.522 | 0.996 | 0.176 | 1.04 | -0.162 | 1.01 | 1.38 | 1.41 | 0.918 | -0.148 | -0.436 | -0.621 | -0.168 | 0.489 | 0.0303 | 0.615 | -0.246 | 1.18
AGTCAAAGTTCAGGACGAAGTAACGTAAAGCACG | 3.85 | 3.49 | 0.943 | 1.68 | 0.274 | 3.3 | 4.78 | 4.86 | 1.78 | 3.86 | -0.478 | 1.38 | 0.781 | 0.688 | 1.46 | 2.02 | 0.921 | 1.93 | 1.14 | 4.2
TCTATTAGTCGAAGGGCAACCGACGAGTCCGTTT | 0.678 | 0.643 | 0.0615 | 0.638 | 0.475 | 0.751 | 0.274 | 2.2 | 3.57 | 2.77 | 2.28 | 0.642 | 0.468 | 0.866 | 0.702 | 0.597 | 0.535 | 0.379 | 0.63 | 1.36
CAAACTAGGTGACAGAGGTCAAAGTCCGTGCGTA | 4.84 | 5.47 | 4.88 | 5 | 1.14 | 5.75 | 7.83 | 6.75 | 4.75 | 6.85 | 8 | 8.03 | 1.36 | 0.411 | 2.02 | 5.61 | 2.31 | 5.38 | 1.29 | 4.12
CGTCCAAGGTCAATGCTAGGTCAGTGAGAGCATT | 6.44 | 5.68 | 2.93 | 4.16 | 0.966 | 5.13 | 4.1 | 4.72 | 2.14 | 3.48 | 3.49 | 4.04 | 0.572 | -0.0566 | 6.21 | 5.05 | 2.93 | 6.05 | 1.51 | 5.23
CCTATTAGATGACCATAAGGGCAACCGAAGCTCG | 0.824 | 0.35 | 0.303 | 0.273 | 0.565 | 0.419 | 0.753 | 0.324 | 0.147 | 0.0156 | -0.108 | 0.24 | 0.781 | -0.21 | 1.46 | 0.624 | 0.912 | 0.938 | 2.1 | 1.4
CGTCAAAGTTCAATGTAACGTAACAGAAAGCAGC | 6.08 | 5.08 | 3.29 | 3.5 | 1.74 | 4.08 | 3.65 | 4.35 | 1.83 | 3.34 | 0.367 | 1.51 | 1.4 | 0.705 | 2.6 | 4.03 | 4 | 3.03 | 1.95 | 4.83
TTACCAAGGTGAAGGTCGTAGATCCCTCTGTAGA | 0.719 | 0.647 | -0.474 | 0.573 | -0.742 | 2.43 | 3.49 | 3.86 | 2.16 | 3.43 | 1.02 | 3.32 | -0.72 | -0.483 | -0.867 | 0.858 | -0.255 | 1.4 | -0.36 | 2.01
TCATGTAGGTAAAAGGTGAAAGTCGGTGTGGTAA | 1.69 | 1.64 | 0.309 | 1.98 | 0.274 | 5.78 | 9.58 | 8.82 | 8.8 | 9.11 | 5.39 | 5.6 | 0.711 | 0.765 | 2.48 | 1.67 | 0.518 | 2.72 | 1.33 | 1.81
ATCTCTAGGTAAGAATCAGTTCAGTGAAGAACGC | 0.825 | 0.702 | 0.74 | 0.521 | 0.992 | 0.326 | 0.0299 | 0.324 | 0.4 | 0.435 | 1.32 | 0.899 | 0.992 | 1.06 | 1.4 | 1.05 | 1.2 | 0.793 | 2.09 | 0.435
GCGACTGGGGCGAAGCAGGTTACCATAAGGTTGG | -0.35 | -0.539 | -0.81 | -0.315 | -1.13 | 0.234 | 0.378 | -0.549 | -0.972 | -0.732 | 0.93 | 0.737 | -1.9 | -1.09 | -0.411 | -0.249 | -0.709 | -0.0547 | -0.898 | 0.235
TGATATAGGTAAAGGTGAAAGTCGAACGATATGA | 1.07 | 1.26 | 0.291 | 1.47 | 0.036 | 3.47 | 5.08 | 5.2 | 3.64 | 5.25 | 4.83 | 5.52 | 1.32 | 0.962 | 2.3 | 0.991 | 0.297 | 1.93 | 1.63 | 1.8
AGAATGAGGTTACCAAACATCAGGGAAACGCTTG | 2.02 | 2 | -0.389 | 1.31 | -0.323 | 3.21 | 2.42 | 2.19 | 1.04 | 1.8 | 4 | 3.04 | 1.44 | 0.505 | 0.76 | 0.954 | -0.13 | 1.59 | -0.309 | 1.82
